Hits are enriched below; roughly 5.7% of the tested compounds scored in any of these assays.
NR3A LBD binder: binders of NR3A ligand-binding domain, primary screen, biophysical, differential scanning fluorimetry, uHTS; Glutamate receptor ionotropic, NMDA 3A (GRIN3A) ligand-binding domain; NR3A LBD differential scanning fluorimetry, Tm shift; 0% = protein alone, 100% = glycine-bound protein; Tm shift relative to glycine control, % at 25 µM; 2.5% of 340,000 active; AID 1259313, 2017;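 active = melting temperature shift of at least 10% of the positive control shift, at one fixed dose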
MPTP block: mitochondrial permeability transition pore inhibitors, primary screen, biochemical, isolated mouse mitochondria, absorbance. 1.4% of 360,000 active. inhibition, % at 10 µM. Ca2+ swelling absorbance, 30 min. AID 602449, 2012;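 active = inhibition of 50% or more, scaled per plate between neutral and stimulator controls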
Myeloid diff 2: induction of myeloid progenitor differentiation, primary screen, cell-based, flow cytometry, MLPCN library. ER-HoxA9 myeloid progenitors, lysozyme-GFP differentiation. calls only at 10 µM. 1% of 360,000 active;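 active = normalized GFP-positive differentiation at or above the plate's own cutoff, the solvent-only control mean plus 3 SD; inconclusive = no clear call, values can overlap the other calls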;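 note: cells exposed to compound for four days before flow analysis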
rCAG RNA binder: binders of r(CAG) RNA repeats, primary screen, biochemical, fluorescence | r(CAG) RNA repeat, TO-PRO-1 dye displacement fluorescence | inhibition, % at 3 µM | 1.3% of 370,000 active;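 active = inhibition above the plate cutoff, the mean of all test compounds on that plate plus 3 SD, cut at about 35% in these data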;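 note: higher means more dye released from RNA so lower well fluorescence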
FAS-TE inh: FAS thioesterase domain inhibitors, primary screen, biochemical, fluorescence intensity, uHTS | Fatty acid synthase (Homo sapiens), P49327 | recombinant FAS-TE, OMFH fluorogenic substrate, fluorescence endpoint | inhibition, % at 15 µM | 0.67% of 360,000 active;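 active = compounds whose normalised, plate-corrected inhibition of enzyme fluorescence in the single-dose primary screen is 50% or more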
Target sequence (P49327 whole entry, looked up, the tested form may be a part): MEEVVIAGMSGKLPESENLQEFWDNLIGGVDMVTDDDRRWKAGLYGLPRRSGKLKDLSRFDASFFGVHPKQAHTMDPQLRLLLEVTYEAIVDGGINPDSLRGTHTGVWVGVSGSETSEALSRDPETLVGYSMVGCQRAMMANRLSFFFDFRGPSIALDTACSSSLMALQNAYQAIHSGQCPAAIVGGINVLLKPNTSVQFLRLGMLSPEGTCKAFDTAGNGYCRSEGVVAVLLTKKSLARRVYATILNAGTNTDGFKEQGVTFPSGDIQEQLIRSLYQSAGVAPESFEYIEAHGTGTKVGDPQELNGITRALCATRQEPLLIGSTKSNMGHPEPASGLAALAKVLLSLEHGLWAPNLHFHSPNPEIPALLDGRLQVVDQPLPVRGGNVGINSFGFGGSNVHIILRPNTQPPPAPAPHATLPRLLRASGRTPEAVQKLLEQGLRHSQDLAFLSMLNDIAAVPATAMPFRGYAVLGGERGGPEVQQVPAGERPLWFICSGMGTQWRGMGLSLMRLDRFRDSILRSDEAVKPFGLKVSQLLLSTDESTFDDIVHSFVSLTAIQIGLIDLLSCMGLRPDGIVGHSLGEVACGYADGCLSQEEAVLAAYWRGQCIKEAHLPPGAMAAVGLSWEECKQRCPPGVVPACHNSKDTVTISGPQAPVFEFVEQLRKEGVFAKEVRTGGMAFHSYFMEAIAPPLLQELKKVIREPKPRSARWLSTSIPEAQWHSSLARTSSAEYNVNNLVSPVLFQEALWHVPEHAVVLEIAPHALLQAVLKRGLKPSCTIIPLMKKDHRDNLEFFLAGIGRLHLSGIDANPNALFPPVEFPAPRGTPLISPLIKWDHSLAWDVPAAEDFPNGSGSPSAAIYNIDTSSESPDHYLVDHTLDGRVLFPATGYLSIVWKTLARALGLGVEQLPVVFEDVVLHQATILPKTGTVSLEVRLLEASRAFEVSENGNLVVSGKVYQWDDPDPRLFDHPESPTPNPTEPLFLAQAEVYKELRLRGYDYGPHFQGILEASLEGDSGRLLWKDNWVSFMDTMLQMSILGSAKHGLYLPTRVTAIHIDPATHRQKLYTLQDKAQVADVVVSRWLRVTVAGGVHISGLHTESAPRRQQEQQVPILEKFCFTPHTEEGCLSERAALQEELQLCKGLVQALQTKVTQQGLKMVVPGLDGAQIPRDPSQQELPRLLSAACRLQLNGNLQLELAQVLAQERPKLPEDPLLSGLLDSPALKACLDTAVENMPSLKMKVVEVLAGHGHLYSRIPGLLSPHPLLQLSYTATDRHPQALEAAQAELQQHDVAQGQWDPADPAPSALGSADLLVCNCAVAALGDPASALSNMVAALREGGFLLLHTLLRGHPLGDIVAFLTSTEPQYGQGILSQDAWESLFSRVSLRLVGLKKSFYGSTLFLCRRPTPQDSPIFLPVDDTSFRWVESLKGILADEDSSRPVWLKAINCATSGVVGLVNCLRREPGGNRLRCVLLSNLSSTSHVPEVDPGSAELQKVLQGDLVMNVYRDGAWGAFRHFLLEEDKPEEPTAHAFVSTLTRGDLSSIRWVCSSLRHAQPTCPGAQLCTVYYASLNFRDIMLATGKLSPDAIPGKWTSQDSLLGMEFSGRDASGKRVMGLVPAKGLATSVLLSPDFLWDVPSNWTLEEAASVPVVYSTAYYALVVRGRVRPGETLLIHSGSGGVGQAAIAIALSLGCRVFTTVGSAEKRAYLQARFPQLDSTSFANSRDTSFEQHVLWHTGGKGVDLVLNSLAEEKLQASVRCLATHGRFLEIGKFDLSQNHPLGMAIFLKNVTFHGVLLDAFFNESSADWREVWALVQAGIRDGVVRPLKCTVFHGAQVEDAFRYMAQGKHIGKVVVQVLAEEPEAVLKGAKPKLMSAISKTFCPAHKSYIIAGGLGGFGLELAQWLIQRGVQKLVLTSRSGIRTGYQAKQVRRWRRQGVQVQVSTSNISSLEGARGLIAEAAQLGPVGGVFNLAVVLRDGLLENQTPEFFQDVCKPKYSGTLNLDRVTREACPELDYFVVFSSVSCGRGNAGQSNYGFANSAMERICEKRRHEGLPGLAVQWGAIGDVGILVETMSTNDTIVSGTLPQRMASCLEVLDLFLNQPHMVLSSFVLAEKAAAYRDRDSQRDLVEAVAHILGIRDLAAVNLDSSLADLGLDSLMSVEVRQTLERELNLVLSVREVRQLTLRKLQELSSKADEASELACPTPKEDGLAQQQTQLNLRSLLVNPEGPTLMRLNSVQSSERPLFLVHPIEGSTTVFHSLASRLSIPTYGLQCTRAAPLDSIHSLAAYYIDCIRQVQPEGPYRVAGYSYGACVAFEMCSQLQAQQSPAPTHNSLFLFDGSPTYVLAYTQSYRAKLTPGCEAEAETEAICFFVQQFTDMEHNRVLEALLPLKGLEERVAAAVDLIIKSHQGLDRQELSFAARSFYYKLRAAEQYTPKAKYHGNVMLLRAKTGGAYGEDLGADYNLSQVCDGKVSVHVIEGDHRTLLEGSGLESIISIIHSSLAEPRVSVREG
Hits are given with their value; ! = not active in a repeat.

`CCOC(=O)[C@H]1[C@H]2COc3ccc(Br)cc3[C@H]2N2C(=O)CN(CCc3c[nH]c4ccccc34)C(=O)[C@@]12C` gave NR3A LBD binder inactive, MPTP block inactive, Myeloid diff 2 inactive, rCAG RNA binder inactive and FAS-TE inh inactive.
CC1CC(C)CN(C(=O)COC(=O)c2c[nH]c3ccccc23)C1 (stereo not drawn) was read as NR3A LBD binder inactive, MPTP block inactive, Myeloid diff 2 inactive, rCAG RNA binder inactive and FAS-TE inh inactive.
`O=C(NCc1cc(C(F)(F)F)ccc1Cl)c1cccc2c1C(=O)c1ccc(N3CCC(Cc4ccccc4)CC3)cc1S2(=O)=O` gave NR3A LBD binder inactive, MPTP block inactive, Myeloid diff 2 active and FAS-TE inh inactive.
For Oc1nc(Nc2ccccc2)sc1/C=C1\C=Nc2ccccc21 the results were NR3A LBD binder 27, MPTP block inactive, Myeloid diff 2 inactive, rCAG RNA binder inactive and FAS-TE inh inactive.
`CCCC(=O)Nc1ccc(-c2nc3cc(C)ccc3o2)cc1` gave NR3A LBD binder 14, MPTP block inactive, Myeloid diff 2 inactive, rCAG RNA binder inactive and FAS-TE inh inactive.
`Fc1cccc(/C=N/NC(=S)Nc2ccccc2Cl)c1` gave NR3A LBD binder inactive, MPTP block inactive, Myeloid diff 2 inactive, rCAG RNA binder inactive and FAS-TE inh inactive.
Screening CC(C)(C)n1nc(C2CC2)c(Br)c1NC(=O)c1ccccc1Cl returned rCAG RNA binder inactive.
`O=C(Nc1ccc2ccccc2c1)c1cccc(F)c1` gave NR3A LBD binder 20, MPTP block inactive, Myeloid diff 2 inactive, rCAG RNA binder inactive and FAS-TE inh inactive.
`CC(C)(C)n1ncc2c(=O)n(CC(=O)NCc3ccc(F)cc3)cnc21` gave NR3A LBD binder inactive, MPTP block inactive, Myeloid diff 2 active, rCAG RNA binder inactive and FAS-TE inh inactive.
Screening NS(=O)(=O)c1ccc(NN=C2CCCCC2)c([N+](=O)[O-])c1 returned NR3A LBD binder 11.3, MPTP block inactive, Myeloid diff 2 inactive, rCAG RNA binder inactive and FAS-TE inh inactive.
`CCOc1ccc(N=c2scc(-c3ccccc3)n2CCO)cc1` gave NR3A LBD binder inactive, MPTP block inactive, Myeloid diff 2 inactive, rCAG RNA binder inactive and FAS-TE inh inactive.
`COCC(C)NC(=O)c1cc2cccc([N+](=O)[O-])c2[nH]1` (stereo not drawn) gave NR3A LBD binder inactive, MPTP block inactive, Myeloid diff 2 inactive, rCAG RNA binder inactive and FAS-TE inh inactive.
Oc1cccc(/C=N/N(Cc2ccccc2)c2ccccc2)c1 was read as NR3A LBD binder 16.0, MPTP block inactive, Myeloid diff 2 inactive, rCAG RNA binder inactive and FAS-TE inh inactive.
Screening Cc1cc2nc(-c3cccc(Cl)c3)c(Cc3ccsc3)n2c(C)c1Br returned MPTP block inactive, Myeloid diff 2 inactive, rCAG RNA binder inactive and FAS-TE inh inactive.
CC(C)C[C@H]1COc2cccc(NCCO)c2S(=O)(=O)N1 was read as rCAG RNA binder inactive.
Screening Cc1ccc(OCC(O)Cn2c(NCCc3ccccc3)nc3c2c(=O)[nH]c(=O)n3C)cc1 (stereo not drawn) returned NR3A LBD binder 11, MPTP block inactive, Myeloid diff 2 inactive, rCAG RNA binder inactive and FAS-TE inh inactive.
For C[C@@H]1COC(=O)[C@@H](Cc2ccc(F)cc2)C/C=C\C[C@@H](CC(=O)N(CCO)Cc2ccccc2)C(=O)N1 the results were NR3A LBD binder inactive, MPTP block inactive, Myeloid diff 2 inactive, rCAG RNA binder inactive and FAS-TE inh inactive.
Screening O=C(CN1C(=O)NC2(CCCC2)C1=O)N1CCN(S(=O)(=O)c2ccccc2F)CC1 returned NR3A LBD binder 13, MPTP block inactive, Myeloid diff 2 inactive, rCAG RNA binder inactive and FAS-TE inh inactive.
Screening O=C(NCc1ccc(F)cc1)c1cccc2c1C(=O)c1ccc(N3CCC(N4CCCCC4)CC3)cc1S2(=O)=O returned MPTP block inactive, Myeloid diff 2 active, rCAG RNA binder inactive and FAS-TE inh inactive.
Screening C[C@H]1CN([C@@H](C)CO)C(=O)CCCn2cc(nn2)CO[C@@H]1CN(C)S(=O)(=O)c1cn(C)cn1 returned rCAG RNA binder inactive.
`O=c1c2ccccc2c(/C=N/c2ncn[nH]2)c(O)n1Cc1ccccc1` gave NR3A LBD binder 15!, MPTP block inactive, Myeloid diff 2 inactive, rCAG RNA binder inactive and FAS-TE inh inactive.
For CCC(=O)NC(c1cc(Cl)c2ccccc2c1O)C(C)C (stereo not drawn) the results were NR3A LBD binder inactive, MPTP block inactive, Myeloid diff 2 active, rCAG RNA binder inactive and FAS-TE inh inactive.
COc1ccc(CCN2C(=S)N(C)C(=O)C2CC(=O)Nc2ccc(OC)cc2)cc1 (stereo not drawn) was read as NR3A LBD binder inactive, MPTP block inactive, Myeloid diff 2 inactive, rCAG RNA binder inactive and FAS-TE inh inactive.
`Cc1ccc(/C=N\NC(=O)c2cc(OCC(F)(F)F)ccc2OCC(F)(F)F)cc1` gave NR3A LBD binder 14.2, MPTP block inactive, Myeloid diff 2 inactive, rCAG RNA binder inactive and FAS-TE inh inactive.
For COc1ccc(-c2cc(C(F)(F)F)c(C#N)c(SCC(=O)Nc3ccc(C)cc3)n2)cc1 the results were NR3A LBD binder inactive, MPTP block inactive, rCAG RNA binder inactive and FAS-TE inh inactive.
Cc1ccc(NC(=O)Nc2cccc(F)c2)nc1 was read as NR3A LBD binder 21, MPTP block inactive, Myeloid diff 2 inactive, rCAG RNA binder inactive and FAS-TE inh inactive.
For O=C(Nc1ccc(-c2cn3ccccc3n2)cc1)c1cccs1 the results were NR3A LBD binder 25, MPTP block inactive, Myeloid diff 2 inactive, rCAG RNA binder inactive and FAS-TE inh inactive.
CC(C)(C)c1ccc(-c2cc(C(=O)NNC(=O)Nc3ccccc3)c3ccccc3n2)cc1 was read as NR3A LBD binder 12, MPTP block inactive, Myeloid diff 2 inactive, rCAG RNA binder inactive and FAS-TE inh inactive.
Screening COc1ccc(-c2nc3c(C)cc(Br)cn3c2Cc2ccccc2C(F)(F)F)cc1OC returned rCAG RNA binder inactive.
`Cc1ccc(NC(=S)N/N=C/c2ccc(Cl)c([N+](=O)[O-])c2)cc1` gave NR3A LBD binder 22, MPTP block inactive, Myeloid diff 2 inactive, rCAG RNA binder inactive and FAS-TE inh inactive.
For CC(C)C[C@H](NC(=O)C1(c2ccccc2)CCN(C(=O)OC(C)(C)C)CC1)C(=O)N1CCC[C@H]1C(=O)O the results were NR3A LBD binder inactive, MPTP block inactive, Myeloid diff 2 inactive, rCAG RNA binder inactive and FAS-TE inh inactive.
`O=C(Nc1nccs1)c1ccc(NC(=O)c2ccco2)cc1` gave NR3A LBD binder 10, MPTP block inactive, Myeloid diff 2 inactive, rCAG RNA binder inactive and FAS-TE inh inactive.
Screening CCCCn1c(CN(Cc2ccccc2)Cc2ccccc2)nc2c1c(=O)n(C)c(=O)n2C returned NR3A LBD binder 25, MPTP block inactive, Myeloid diff 2 inactive, rCAG RNA binder inactive and FAS-TE inh inactive.
For COC(=O)C1=C(C)N(Cc2ccc(C(F)(F)F)cc2)C(=NCc2ccc3c(c2)OCO3)NC1c1ccccc1C(F)(F)F (stereo not drawn) the results were rCAG RNA binder inactive.
CSc1ccc(S(=O)(=O)NC2CC3CCC2C3)cc1 (stereo not drawn) was read as NR3A LBD binder inactive, MPTP block inactive, Myeloid diff 2 inactive, rCAG RNA binder inactive and FAS-TE inh inactive.
